In PubChem BioAssay AID1159580 (chemical genetic matrix, 2015):
Where “and” joins values, the source holds several entries; their conditions need not be identical. Identical values can stand only once. Among all 5,500 compounds or so, about 2,000 (36%) were called active. Another 18% or so got no clear call; they are omitted. Cut-off read from the data, not from the text of the source: active = normalized growth mostly below about 0.91 (no sharp cut-off); inconclusive = no clear call, values can overlap the other calls; inactive = mostly above about 0.92. The list shows a part of the results.

Assay: chemical genetic growth profiling, strain panel (AID 1159580);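 note: tested at 20 µM; growth read once vehicle control cultures reached saturation at 30 °C; 1 = growth at the plate median or of vehicle wells; lower values mean less growth of the strain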
Conditions: growth OD

Measured: normalized growth

CC(C)NCC(O)c1cc(O)cc(O)c1 (centres undefined)
inactive: S. cerevisiae deletion strains, locus YJR043C, strain POL32, stronger effect = lower value 1.02 | S. cerevisiae deletion strains, locus YJR066W, strain TOR1, stronger effect = lower value 0.916 | S. cerevisiae deletion strains, locus YKL009W, strain mrt4, stronger effect = lower value 0.967 | S. cerevisiae deletion strains, locus YKL068W, stronger effect = lower value 0.989 | S. cerevisiae deletion strains, locus YKL085W, strain MDH1 (second series), stronger effect = lower value 0.979 | S. cerevisiae deletion strains, locus YKL085W, strain MDH1, stronger effect = lower value 0.979 | S. cerevisiae deletion strains, locus YKL160W, strain elf1, stronger effect = lower value 0.983 | S. cerevisiae deletion strains, locus YKL190W, strain CNB1, stronger effect = lower value 0.989 | S. cerevisiae deletion strains, locus YKR001C, strain vps1, stronger effect = lower value 1.02 | S. cerevisiae deletion strains, locus YKR026C, strain gcn3, stronger effect = lower value 1 | S. cerevisiae deletion strains, locus YKR091W, strain srl3, stronger effect = lower value 0.986 | S. cerevisiae deletion strains, locus YLL001W, strain dnm1, stronger effect = lower value 0.951 | S. cerevisiae deletion strains, locus YLL026W, stronger effect = lower value 0.999 | S. cerevisiae deletion strains, locus YLL041C, strain sdh2, stronger effect = lower value 0.99 | S. cerevisiae deletion strains, locus YLR027C, strain aat2, stronger effect = lower value 0.998 | S. cerevisiae deletion strains, locus YLR039C, strain RIC1, stronger effect = lower value 0.995 | S. cerevisiae deletion strains, locus YLR058C, strain SHM2, stronger effect = lower value 0.994 | S. cerevisiae deletion strains, locus YLR102C, strain apc9, stronger effect = lower value 0.994 | S. cerevisiae deletion strains, locus YLR113W, strain HOG1, stronger effect = lower value 0.972 | S. cerevisiae deletion strains, locus YLR221C, strain rsa3, stronger effect = lower value 0.983 | S. cerevisiae deletion strains, locus YLR258W, strain gsy2, stronger effect = lower value 0.993 | S. cerevisiae deletion strains, locus YLR262C, strain YPT6 (second series), stronger effect = lower value 0.972 | S. cerevisiae deletion strains, locus YLR262C, strain YPT6, stronger effect = lower value 0.98 | S. cerevisiae deletion strains, locus YLR268W, strain sec22, stronger effect = lower value 1.01 | S. cerevisiae deletion strains, locus YLR320W, strain mms22, stronger effect = lower value 0.984 | S. cerevisiae deletion strains, locus YLR330W, strain CHS5, stronger effect = lower value 0.998 | S. cerevisiae deletion strains, locus YLR342W, strain FKS1 (second series), stronger effect = lower value 1.01 | S. cerevisiae deletion strains, locus YLR342W, strain FKS1, stronger effect = lower value 0.987 | S. cerevisiae deletion strains, locus YLR357W, strain rsc2, stronger effect = lower value 0.974 | S. cerevisiae deletion strains, locus YLR370C, strain arc18, stronger effect = lower value 0.975 | S. cerevisiae deletion strains, locus YLR371W, strain rom2, stronger effect = lower value 1 | S. cerevisiae deletion strains, locus YLR384C, strain iki3, stronger effect = lower value 0.993 | S. cerevisiae deletion strains, locus YLR418C, strain cdc73, stronger effect = lower value 0.984 | S. cerevisiae deletion strains, locus YML016C, strain PPZ1, stronger effect = lower value 1.01 | S. cerevisiae deletion strains, locus YML032C, strain rad52, stronger effect = lower value 1.01 | S. cerevisiae deletion strains, locus YML120C, strain ndi1, stronger effect = lower value 0.965 | S. cerevisiae deletion strains, locus YML124C, strain tub3, stronger effect = lower value 1 | S. cerevisiae deletion strains, locus YMR058W, strain fet3, stronger effect = lower value 0.996 | S. cerevisiae deletion strains, locus YMR078C, strain ctf18, stronger effect = lower value 0.988 | S. cerevisiae deletion strains, locus YMR125W, strain sto1, stronger effect = lower value 0.971 | S. cerevisiae deletion strains, locus YMR129W, stronger effect = lower value 0.992 | S. cerevisiae deletion strains, locus YMR205C, strain PFK2, stronger effect = lower value 0.955 | S. cerevisiae deletion strains, locus YMR223W, strain ubp8, stronger effect = lower value 0.975 | S. cerevisiae deletion strains, locus YMR231W, strain pep5, stronger effect = lower value 0.998 | S. cerevisiae deletion strains, locus YMR307W, strain GAS1, stronger effect = lower value 1.04 | S. cerevisiae deletion strains, locus YNL067W, strain RPL9B, stronger effect = lower value 0.995 | S. cerevisiae deletion strains, locus YNL071W, strain lat1, stronger effect = lower value 0.98 | S. cerevisiae deletion strains, locus YNL128W, strain TEP1, stronger effect = lower value 0.967 and 0.965 | S. cerevisiae deletion strains, locus YNL153C, strain GIM3, stronger effect = lower value 1.01 | S. cerevisiae deletion strains, locus YNL175C, strain NOP13, stronger effect = lower value 1 | S. cerevisiae deletion strains, locus YNL183C, strain NPR1, stronger effect = lower value 0.924 | S. cerevisiae deletion strains, locus YNL197C, strain WHI3, stronger effect = lower value 1.01 | S. cerevisiae deletion strains, locus YNL209W, strain ssb2, stronger effect = lower value 0.988 | S. cerevisiae deletion strains, locus YNL224C, strain SQS1, stronger effect = lower value 0.997 | S. cerevisiae deletion strains, locus YNL233W, strain BNI4, stronger effect = lower value 0.997 | S. cerevisiae deletion strains, locus YNL248C, strain rpa49, stronger effect = lower value 0.985 | S. cerevisiae deletion strains, locus YNL250W, strain rad50, stronger effect = lower value 0.979 | S. cerevisiae deletion strains, locus YNL271C, strain bni1, stronger effect = lower value 0.98 | S. cerevisiae deletion strains, locus YNL298W, strain CLA4, stronger effect = lower value 0.975 | S. cerevisiae deletion strains, locus YNL307C, strain MCK1, stronger effect = lower value 0.995 | S. cerevisiae deletion strains, locus YNL322C, strain KRE1 (second series), stronger effect = lower value 0.986 | S. cerevisiae deletion strains, locus YNR049C, strain mso1, stronger effect = lower value 0.993 | S. cerevisiae deletion strains, locus YNR052C, strain pop2, stronger effect = lower value 0.987 | S. cerevisiae deletion strains, locus YOL012C, strain htz1 0.863 | S. cerevisiae deletion strains, locus YOL147C, strain pex11, stronger effect = lower value 0.992 | S. cerevisiae deletion strains, locus YOR001W, strain rrp6, stronger effect = lower value 0.994 | S. cerevisiae deletion strains, locus YOR061W, strain CKA2, stronger effect = lower value 1 | S. cerevisiae deletion strains, locus YOR069W, strain VPS5, stronger effect = lower value 0.996 | S. cerevisiae deletion strains, locus YOR070C, strain gyp1, stronger effect = lower value 0.993 | S. cerevisiae deletion strains, locus YOR080W, strain dia2, stronger effect = lower value 1 | S. cerevisiae deletion strains, locus YOR083W, strain WHI5 (second series), stronger effect = lower value 1 | S. cerevisiae deletion strains, locus YOR083W, strain WHI5, stronger effect = lower value 0.96 | S. cerevisiae deletion strains, locus YOR106W, strain vam3, stronger effect = lower value 0.976 | S. cerevisiae deletion strains, locus YOR136W, strain idh2, stronger effect = lower value 0.997 | S. cerevisiae deletion strains, locus YOR144C, strain elg1, stronger effect = lower value 1.01 | S. cerevisiae deletion strains, locus YOR184W, strain ser1, stronger effect = lower value 0.991 | S. cerevisiae deletion strains, locus YOR231W, strain MKK1, stronger effect = lower value 0.97 | S. cerevisiae deletion strains, locus YOR265W, strain rbl2, stronger effect = lower value 0.994 | S. cerevisiae deletion strains, locus YOR270C, strain vph1, stronger effect = lower value 0.98 | S. cerevisiae deletion strains, locus YOR290C, strain snf2, stronger effect = lower value 0.929 | S. cerevisiae deletion strains, locus YOR316C, strain cot1, stronger effect = lower value 0.993 | S. cerevisiae deletion strains, locus YPL051W, strain arl3, stronger effect = lower value 0.989 | S. cerevisiae deletion strains, locus YPL055C, strain LGE1, stronger effect = lower value 1.02 | S. cerevisiae deletion strains, locus YPL078C, strain atp4, stronger effect = lower value 0.967 | S. cerevisiae deletion strains, locus YPL106C, strain sse1, stronger effect = lower value 0.978 | S. cerevisiae deletion strains, locus YPL240C, strain hsp82, stronger effect = lower value 0.984 | S. cerevisiae deletion strains, locus YPL241C, strain CIN2, stronger effect = lower value 0.996 | S. cerevisiae deletion strains, locus YPL256C, strain CLN2, stronger effect = lower value 0.953 | S. cerevisiae deletion strains, locus YPR119W, strain clb2, stronger effect = lower value 0.984 | S. cerevisiae deletion strains, locus YPR141C, strain kar3, stronger effect = lower value 0.976 | S. cerevisiae deletion strains, locus YPR163C, strain tif3, stronger effect = lower value 0.991 | S. cerevisiae deletion strains, locus YPR167C, strain met16, stronger effect = lower value 0.991 | S. cerevisiae deletion strains, strain wtn01, stronger effect = lower value 0.998 | S. cerevisiae strains, strain wild type, stronger effect = lower value 1.01
